From PubChem BioAssay (NCATS) come the findings set out here.

Molecules are shown by their SMILES. Records with an inconclusive call do not appear. A call without a number means that no potency is given here. Active and inactive are the calls of the source. Calls come from the whole dose curve; as a rule, active = well fitted inhibition curve with a large enough effect; inconclusive = small, poorly fitted or top-dose-only effect; inactive = flat fitted curve, though single readings scatter.
Potency is the fitted concentration of half-maximal effect.

Chain of Ubiquitin carboxyl-terminal hydrolase 1 (Homo sapiens) (O94782 whole entry, looked up): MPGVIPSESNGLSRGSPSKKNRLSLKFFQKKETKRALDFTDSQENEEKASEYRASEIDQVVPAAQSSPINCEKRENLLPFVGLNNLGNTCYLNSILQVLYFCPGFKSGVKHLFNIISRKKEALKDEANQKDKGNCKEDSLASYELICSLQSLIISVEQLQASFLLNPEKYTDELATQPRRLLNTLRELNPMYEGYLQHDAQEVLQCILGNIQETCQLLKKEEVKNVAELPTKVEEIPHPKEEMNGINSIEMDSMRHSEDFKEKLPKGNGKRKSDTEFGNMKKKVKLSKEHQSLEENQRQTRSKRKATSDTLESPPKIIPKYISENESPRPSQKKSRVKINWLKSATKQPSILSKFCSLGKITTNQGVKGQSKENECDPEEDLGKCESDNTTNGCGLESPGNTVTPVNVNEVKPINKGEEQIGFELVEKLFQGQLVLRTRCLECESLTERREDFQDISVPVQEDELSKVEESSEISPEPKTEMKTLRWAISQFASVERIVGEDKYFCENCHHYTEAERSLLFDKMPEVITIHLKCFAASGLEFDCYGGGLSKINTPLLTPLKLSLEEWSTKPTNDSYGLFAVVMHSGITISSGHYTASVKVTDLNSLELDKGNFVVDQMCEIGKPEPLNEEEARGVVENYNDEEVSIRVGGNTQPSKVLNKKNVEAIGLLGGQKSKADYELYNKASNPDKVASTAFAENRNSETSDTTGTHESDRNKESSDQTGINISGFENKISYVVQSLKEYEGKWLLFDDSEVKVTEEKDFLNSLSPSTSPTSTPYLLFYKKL

The assay addresses Ubiquitin carboxyl-terminal hydrolase 1 (Homo sapiens) (UniProt O94782). As to the kind of experiment: Inhibitors of USP1/UAF1: Pilot qHTS (AID 504865). Note: nearly all actives have a fitted effect of over 35% in size. The note with it: purified USP1/UAF1, Ub-rhodamine cleavage fluorescence; series mostly up to 114 µM. The procedure, abridged: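 1nM USP1/UAF1 + cpd, 15 min RT; start w/ Ub-Rho 150nM final; kinetic FL 480/540 nm, 6 reads q60 s. Buffer 50mM HEPES pH 7.8, 0.5mM EDTA, 1mM TCEP, 0.01% Tween-20, 0.1 mg/ml BSA.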
`O=C(O)Cc1csc(-c2ccc(Cl)cc2)n1`: the Potency result is “inactive”.

Take `CCN(CC)CCOc1ccccc1C(=O)CCc1ccccc1`: the Potency entry was “inactive”. For `Cn1c(=O)c2[nH]c(Br)nc2n(C)c1=O` the value was “inactive”; for `Cc1cc(NS(=O)(=O)c2ccc(N)cc2)nc(C)n1`, “inactive”. On to `CC(C)Cn1cnc2c1c(=O)n(C)c(=O)n2C`, for which the Potency entry was “inactive”. For `CC(C)[N+](C)(C)CC(O)COc1cccc2ccccc12` (configuration not stated) the value was “inactive”; for `CC(=O)NO`, “inactive”.

For the molecule `COc1ccccc1N1CCN(CCCCNC(=O)c2ccc(-c3ccc(C(C)=O)cc3)cc2)CC1`, the Potency result is “inactive”. For `O=C(c1ccc(F)cc1)C1CCN(CCn2c(=S)[nH]c3ccccc3c2=O)CC1` the value was “inactive”. For `CC(C)(C)NC[C@H](O)COc1cccc2c1CCCC2=O` the value was “inactive”. For `Nc1ccc(C(=O)NCC(=O)O)cc1` the value was “inactive”. As for `O=C1C(CCS(=O)c2ccccc2)C(=O)N(c2ccccc2)N1c1ccccc1` (configuration not stated), the Potency entry is “inactive”.

As to `CC(C(=O)O)c1cccc(Oc2ccccc2)c1` (configuration not stated), the Potency result was “inactive”. For `CCC(C(=O)OCCOCCN(CC)CC)c1ccccc1` (configuration not stated) the value was “inactive”; for `c1ccc(-c2nc[nH]c2-c2ccccc2)cc1`, “inactive”.

Take `CNCCc1ccccn1`: the Potency entry was “inactive”. For `COc1ccc(/C=N/NC(=O)c2ccncc2)cc1OC` the value was “inactive”; for `Cc1cc(-c2ccccc2)nnc1NCCN1CCOCC1`, “inactive”. For `NS(=O)(=O)c1ccc(Cl)c(S(N)(=O)=O)c1` the value was “inactive”; for `O=C(O)P(=O)(O)O`, “inactive”. For `Cc1cccc(C)c1NC(=O)c1ccccc1C(=O)O` the value was “inactive”; for `O=C1C(O)=C(O)C(=O)C(O)=C1O`, 50.1 µM (active); for `CO[C@]12C[C@@H](COC(=O)c3cncc(Br)c3)CN(C)[C@@H]1Cc1cn(C)c3cccc2c13`, “inactive”. As to `OCc1ccccn1`, the Potency result was “inactive”. For `CC(=O)N[C@@H](CCC(=O)O)C(=O)O` the value was “inactive”.

On to `CC1CCc2c(N3CCC(O)CC3)c(F)cc3c(=O)c(C(=O)O)cn1c23` (configuration not stated), for which the Potency result is “inactive”. With `COc1cc(C(=O)NCc2ccc(OCCN(C)C)cc2)cc(OC)c1OC`, the Potency entry was “inactive”. For `O=S(=O)(O)c1ccc(O)cc1` the value was “inactive”; for `O[C@@H](c1cc(C(F)(F)F)nc2c(C(F)(F)F)cccc12)[C@H]1CCCCN1`, “inactive”; for `CN1CCc2cccc3c2[C@H]1Cc1ccc(O)c(O)c1-3`, “inactive”. For `NS(=O)(=O)Cc1noc2ccccc12` the value was “inactive”; for `CCCCCCCCCCCCCC[N+](C)(C)Cc1ccccc1`, 28.2 µM (active); for `CN(C)CCOC(=O)C(c1ccccc1)C1(O)CCCC1` (configuration not stated), “inactive”. For `Cc1c[nH]c2ccccc12` the value was “inactive”; for `O=C(NC1CCN(CCc2c[nH]c3ccccc23)CC1)c1ccccc1`, “inactive”. Consider `C#C[C@]1(O)CC[C@H]2[C@@H]3CCc4cc(OC)ccc4[C@H]3CC[C@@]21C`, for which the Potency entry was “inactive”. In the case of `O=C(O)CCNC(=O)c1ccccc1`, the Potency result is “inactive”.
